# From PubChem BioAssay (EPA / NIEHS)
# Activity calls are given as the source filed them. Rule for the calls: active = hit-call score of the fitted dose curve at least 0.9, where 1 is the maximum; inactive = score below 0.9.
# Read-out: not listed separately
# Assay: BSK_SAg_PBMCCytotoxicity: PBMC Cytotoxicity Assessment in the BioMAP Diversity Plus: SAg Assay (AID 2283093);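 note: PBMC viability measured as Alamar Blue reduction fluorescence at 546/580 nm; fitted both ways against DMSO so a hit may be loss or gain of signal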;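 for AC50: PBMC superantigen activated with SEB plus TSST-1 one hour after compound addition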
# Details: primary human HUVEC with PBMC
# How it was run: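 Alamar Blue reduction (6 h, 546/580 nm) reports PBMC cytotoxicity after 90 h superantigen activation (SEB, TSST-1; 20 ng/mL final each) with 1 h compound pre-treatment. Gain or loss of signal fitted versus DMSO.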
SMILES,outcome,AC50
COP(=O)(NC(C)=O)SC (stereo not given),inactive,
CCOP(=O)(SC(C)CC)N1CCSC1=O (stereo not given),inactive,
Cc1ccn2nc(S(=O)(=O)Nc3c(F)cccc3F)nc2n1,inactive,
CN1COCN(Cc2cnc(Cl)s2)C1=N[N+](=O)[O-],inactive,
CC1=NNC(=O)N(/N=C/c2cccnc2)C1,inactive,
CNC(=O)Oc1cccc2c1OC(C)(C)O2,inactive,
S=C1NCCN1,inactive,
CCCSP(=O)(OCC)SCCC,inactive,
CCCCOC(=O)[C@@H](C)Oc1ccc(Oc2ccc(C#N)cc2F)cc1,inactive,
CCOC(=O)COc1cc(-c2nn(C)c(OC(F)F)c2Cl)c(F)cc1Cl,inactive,
CON=C(C(=O)OC)c1ccccc1CON=C(C)c1cccc(C(F)(F)F)c1,,1.59 µM (active)
FC(F)C(F)(F)OCC(Cn1cncn1)c1ccc(Cl)cc1Cl (stereo not given),inactive,
CCc1cccc(C)c1N(C(=O)CCl)C(C)COC (stereo not given),inactive,
CCC(=O)Nc1ccc(Cl)c(Cl)c1,inactive,
CSc1nc(NC(C)C)nc(NC(C)C)n1,inactive,
CCOP(=O)(NC(C)C)Oc1ccc(SC)c(C)c1 (stereo not given),inactive,
CCOP(=S)(OCC)Oc1ccc([N+](=O)[O-])cc1,inactive,
CCOP(=O)(OCC)Oc1cc(C)nc(C(C)C)n1,inactive,

SMILES,outcome,AC50
CC[C@H](C)[C@H]1O[C@]2(C=C[C@@H]1C)C[C@@H]1C[C@@H](C/C=C(\C)[C@@H](O[C@H]3C[C@H](OC)[C@@H](O[C@H]4C[C@H](OC)[C@@H](NC)[C@H](C)O4)[C@H](C)O3)[C@@H](C)/C=C/C=C3\CO[C@@H]4[C@H](O)C(C)=C[C@@H](C(=O)O1)[C@]34O)O2,,2.6 µM (active)
COc1ccc(C(=CC(=O)N2CCOCC2)c2ccc(Cl)cc2)cc1OC,,9.07 µM (active)
C[N+]1(C)CCCCC1,inactive,
CCOP(=S)(OCC)Oc1cc(C)nc(C(C)C)n1,inactive,
CCCCN(CC)c1c([N+](=O)[O-])cc(C(F)(F)F)cc1[N+](=O)[O-],,24.4 µM (active)
CC(Oc1cccc(Cl)c1)C(=O)O (stereo not given),inactive,
CCCCSP(=O)(SCCCC)SCCCC,,34.8 µM (active)
CCCCOC(=O)c1ccccc1C(=O)O,inactive,
O=C(O)c1cc(Oc2ccc(C(F)(F)F)cc2Cl)ccc1[N+](=O)[O-],inactive,
COP(=O)(OC)SCn1c(=O)oc2cc(Cl)cnc21,inactive,
CNC(=O)ON=C(SC)C(=O)N(C)C,inactive,
CCOP(=S)(OCC)OC(Cl)C(Cl)(Cl)Cl (stereo not given),,29.9 µM (active)
CCCOc1nn(C(=O)NS(=O)(=O)c2ccccc2C(=O)OC)c(=O)n1C,inactive,
CSc1nnc(C(C)(C)C)c(=O)n1N,inactive,
CCOC(=O)CC(SP(=O)(OC)OC)C(=O)OCC (stereo not given),inactive,
CC(C)=CC1C(C(=O)OCN2C(=O)C3=C(CCCC3)C2=O)C1(C)C (stereo not given),,26.1 µM (active)
C#CC(C)(C)NC(=O)c1cc(Cl)cc(Cl)c1,inactive,
COP(=O)(OC)C(O)C(Cl)(Cl)Cl (stereo not given),inactive,

# Read-out: Interleukin-8 (IL8), CXCL8 (gene 3576)
# Assay: BSK_SAg_IL8: BioMAP Diversity Plus: SAg Assay for Interleukin-8 (IL8) Biomarker Activity (AID 2283094)
# Details: primary human HUVEC with PBMC; actives raise or lower the signal
# How it was run: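 HUVEC/PBMC co-culture, 24 h post-dose; IL-8 by ELISA. Gain or loss of signal fitted bidirectionally vs DMSO baseline.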
SMILES,outcome,AC50
COP(=O)(NC(C)=O)SC (stereo not given),inactive,
Cc1ccn2nc(S(=O)(=O)Nc3c(F)cccc3F)nc2n1,inactive,
CN1COCN(Cc2cnc(Cl)s2)C1=N[N+](=O)[O-],inactive,
CC1=NNC(=O)N(/N=C/c2cccnc2)C1,inactive,
CNC(=O)Oc1cccc2c1OC(C)(C)O2,inactive,
S=C1NCCN1,inactive,
CCCSP(=O)(OCC)SCCC,inactive,
CCCCOC(=O)[C@@H](C)Oc1ccc(Oc2ccc(C#N)cc2F)cc1,inactive,
CCOC(=O)COc1cc(-c2nn(C)c(OC(F)F)c2Cl)c(F)cc1Cl,inactive,
CON=C(C(=O)OC)c1ccccc1CON=C(C)c1cccc(C(F)(F)F)c1,,3.2 µM (active)
FC(F)C(F)(F)OCC(Cn1cncn1)c1ccc(Cl)cc1Cl (stereo not given),inactive,
CCc1cccc(C)c1N(C(=O)CCl)C(C)COC (stereo not given),inactive,
CCC(=O)Nc1ccc(Cl)c(Cl)c1,inactive,
CSc1nc(NC(C)C)nc(NC(C)C)n1,inactive,
CCOP(=O)(NC(C)C)Oc1ccc(SC)c(C)c1 (stereo not given),inactive,
CCOP(=S)(OCC)Oc1ccc([N+](=O)[O-])cc1,inactive,
CCOP(=O)(OCC)Oc1cc(C)nc(C(C)C)n1,inactive,

SMILES,outcome,AC50
CC[C@H](C)[C@H]1O[C@]2(C=C[C@@H]1C)C[C@@H]1C[C@@H](C/C=C(\C)[C@@H](O[C@H]3C[C@H](OC)[C@@H](O[C@H]4C[C@H](OC)[C@@H](NC)[C@H](C)O4)[C@H](C)O3)[C@@H](C)/C=C/C=C3\CO[C@@H]4[C@H](O)C(C)=C[C@@H](C(=O)O1)[C@]34O)O2,,2.16 µM (active)
COc1ccc(C(=CC(=O)N2CCOCC2)c2ccc(Cl)cc2)cc1OC,,8.93 µM (active)
C[N+]1(C)CCCCC1,inactive,
CCOP(=S)(OCC)Oc1cc(C)nc(C(C)C)n1,inactive,
CCCCN(CC)c1c([N+](=O)[O-])cc(C(F)(F)F)cc1[N+](=O)[O-],inactive,
CC(Oc1cccc(Cl)c1)C(=O)O (stereo not given),inactive,
CCCCSP(=O)(SCCCC)SCCCC,,25.9 µM (active)
CCCCOC(=O)c1ccccc1C(=O)O,inactive,
O=C(O)c1cc(Oc2ccc(C(F)(F)F)cc2Cl)ccc1[N+](=O)[O-],inactive,
COP(=O)(OC)SCn1c(=O)oc2cc(Cl)cnc21,inactive,
CNC(=O)ON=C(SC)C(=O)N(C)C,inactive,
CCOP(=S)(OCC)OC(Cl)C(Cl)(Cl)Cl (stereo not given),,25.9 µM (active)
CCCOc1nn(C(=O)NS(=O)(=O)c2ccccc2C(=O)OC)c(=O)n1C,inactive,
CSc1nnc(C(C)(C)C)c(=O)n1N,inactive,
CCOC(=O)CC(SP(=O)(OC)OC)C(=O)OCC (stereo not given),inactive,
C#CC(C)(C)NC(=O)c1cc(Cl)cc(Cl)c1,inactive,
COP(=O)(OC)C(O)C(Cl)(Cl)Cl (stereo not given),inactive,
